CHO-K1 Ca antag = counter-screen for M1 antagonists: effect in parental CHO-K1 cells. ATP-induced calcium, Fluo-8 fluorescence. inhibition, % at 3 µM. 360,000 compounds, 0.6% hits. AID 602250;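 active means inhibition above a per-plate cutoff, the plate's mean sample inhibition plus 3 SD, cut at about 24% in these data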;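 further: 0% = DMSO plus EC80 ATP and 100% = DMSO alone without ATP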
CHO-K1 Ca PAM = counter-screen for M1 PAMs: effect in parental CHO-K1 cells | activation, % at 3 µM | AID 602247 | 360,000 compounds, 0.02% hits | ATP EC20, Fluo-8 calcium fluorescence; 0% at ATP EC20, 100% at ATP max;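 active means activation above the run cutoff, the mean activation of all test compounds plus 3 SD, cut at about 40% in these data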;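 further: peak over basal fluorescence ratio in a 140 s read after ATP addition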
CHRM4 PAM = potentiates acetylcholine response at human M4 receptor; P08173; 360,000 compounds, 0.4% hits; CHO-K1 hM4/Gqi5, Fluo-8 calcium fluorescence, ACh EC20; 0% = ACh EC20, 100% = maximal ACh; AID 624126; activation, % at 3 µM;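 active means activation above its plate's cutoff, the mean activation of sample wells plus 3 SD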
Target sequence (P08173 whole entry, looked up): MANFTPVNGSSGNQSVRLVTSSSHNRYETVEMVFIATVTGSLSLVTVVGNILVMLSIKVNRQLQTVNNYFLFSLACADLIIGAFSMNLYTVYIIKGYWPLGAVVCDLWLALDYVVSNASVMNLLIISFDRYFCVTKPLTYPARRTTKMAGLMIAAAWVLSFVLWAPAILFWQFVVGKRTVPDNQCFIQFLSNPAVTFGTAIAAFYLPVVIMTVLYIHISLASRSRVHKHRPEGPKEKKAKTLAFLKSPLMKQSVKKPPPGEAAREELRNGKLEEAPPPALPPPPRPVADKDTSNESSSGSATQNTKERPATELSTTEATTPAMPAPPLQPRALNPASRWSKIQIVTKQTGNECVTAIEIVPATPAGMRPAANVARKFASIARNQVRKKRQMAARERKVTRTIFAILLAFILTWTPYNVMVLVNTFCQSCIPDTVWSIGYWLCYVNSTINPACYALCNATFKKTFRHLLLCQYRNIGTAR
M4 antag = antagonists of human muscarinic M4 receptor (CHRM4); inhibition, % at 3 µM; 360,000 compounds, 0.73% hits; CHO-hM4 cells, ACh EC80, Fluo-8 calcium fluorescence;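 active means inhibition above its plate's cutoff, the mean inhibition of sample wells plus 3 SD, cut at about 27% in these data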;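 further: 0% = acetylcholine EC80 with DMSO and 100% = DMSO without agonist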
M1 ag parental = nonselective activator or artifact in parental CHO-K1 cells. 360,000 compounds, 0.48% hits. activation, % at 3 µM. Fluo-8 calcium fluorescence; scaled to maximal ATP response, vehicle zero; in the data active means activation above about 15%;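 further: untransfected CHO-K1 host cells lacking M1 receptor as counterscreen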
CHRM4 agonist = CHRM4 agonism in calcium assay; activation, % at 3 µM; 360,000 compounds, 0.14% hits; P08173; CHO-K1 hM4/Gqi5, Fluo-8 calcium fluorescence; vehicle 0%, full acetylcholine response 100%;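 active means activation above the run mean over all test wells plus 3 SD, cut at about 32% in these data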;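 further: peak over basal fluorescence ratio per well then scaled between controls; 0% = DMSO wells and 100% = acetylcholine at EC100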
Active calls of the source: *. The list is not random: actives were taken first. Their share in the collection is about 2%.

SMILES	CHO-K1 Ca antag	CHO-K1 Ca PAM	CHRM4 PAM	M4 antag	M1 ag parental	CHRM4 agonist
CC(=O)Nc1cccc(OCC(=O)Nc2ccccc2)c1	-8	2	2	-8	1	2
Cn1cnc([N+](=O)[O-])c1S(=O)(=O)Oc1cccc2ccccc12	3	3	0	16	2	4
CCN1C(Nc2ccccc2)=NC[C@@H]1Cc1ccccc1	-18	20	-5	8	2	-1
CC(Sc1ncc(C(F)(F)F)cc1Cl)C(=O)NCC1CCCO1 (centres undefined)	-5	15	-1	6	0	-1
NS(=O)(=O)c1ccc(CCNC(=O)C(=O)NCC2OCCN2C(=O)c2ccc3c(c2)OCO3)cc1 (centres undefined)	29*	-14	5	1	0	1
COc1cc(/C=C2\SC(=S)N(C(Cc3ccccc3)C(=O)O)C2=O)ccc1O (centres undefined)	3	-8	-14	11	15*	21
Cc1ccc(C(=O)NNC(=S)NC(=O)c2ccccc2)cc1	27*	-31	-68	28*	70*	130*
CCc1c(C2(O)CCCCC2)[nH]c2ccc(C#N)cc12	-19	14	-13	-11	6	25
CC(C)c1ccc(NC(=O)CSc2nc(=O)[nH]c3c2CCCC3)cc1	-1	-27	28*	-8	0	1
CCNc1nc(NC(C)C)nc(N(C#N)Cc2ccccc2)n1	-3	13	2	-2	16*	6
O=C(/C=C/c1ccc([N+](=O)[O-])cc1)OCC(=O)c1ccc[nH]1	-19	11	2	-11	4	4
CCSc1nnc(NC(=O)CCN2C(=O)C3CCCCC3C2=O)s1 (centres undefined)	-11	6	8	-3	0	2
CCOC(=O)Cc1csc(SCC(=O)NC2CCS(=O)(=O)C2)n1 (centres undefined)	-12	8	4	-7	1	2
CC(C)C[C@@H](CN)NC(=O)c1nc[nH]c1C(=O)N[C@@H](CC(C)C)C(=O)CNC[C@H](C)NC(=O)c1nc[nH]c1C(=O)N[C@@H](C)C(=O)O	-5	7	2	0	0	0
O=C(NCc1cccc(Cl)c1)c1ccc(CS(=O)Cc2ccc(Cl)cc2)o1 (centres undefined)	-15	12	-7	-2	7	12
COc1cccc(CNC(=O)COC(=O)c2cccc(S(=O)(=O)N3CCCC3)c2)c1	2	7	-3	11	2	6
O=S(=O)(NCc1ccccc1)c1ccc(S(=O)(=O)N(Cc2cccs2)CC2CCCO2)cc1 (centres undefined)	28*	-7	0	1	0	1
COc1cccc(Nc2nnc(SCC(=O)Nc3sccc3C(N)=O)s2)c1	7	-6	-45	29*	12	19
O=C(C[n+]1cc(-c2ccccc2)n2c1CCC2)N1c2ccccc2Sc2ccccc21	-6	18	-19	64*	0	0
COc1ccc(CN(C)C(=O)c2cc(-c3ccccc3)nc3ccc(C)cc23)c(OC)c1	-11	12	-9	31*	5	14
COc1ccc(C(=O)N2CCc3cc(OC)c(OC)cc3C2c2ccc(OC)c(OC)c2)cc1 (centres undefined)	24*	-8	6	-14	0	-1
Cc1ccccc1CNC(=O)c1ccccc1SCC(=O)NCc1ccco1	-11	15	-1	-4	2	8
COc1cc(C(=O)NCc2cccnc2)ccc1OCC(=O)Nc1cccc(C(F)(F)F)c1	8	-15	-8	-2	17*	20
CC(C)(C)c1ccc(S(=O)(=O)N2C=CC(C(F)(F)F)=NCC2)cc1	11	5	4	-3	2	3
Cc1cc(C(=O)NCc2cccnc2)n(-c2ccccc2)n1	13	-2	-13	35*	0	1
SMILES	CHO-K1 Ca antag	CHO-K1 Ca PAM	CHRM4 PAM	M4 antag	M1 ag parental	CHRM4 agonist
CCOC(=O)C1=C(CC)Nc2ccccc2N/C1=N\S(=O)(=O)c1cc(Br)ccc1Br	33*	-16	-17	15	15	29
COc1ccc(S(=O)(=O)Nc2ccc3c(c2)OCO3)cc1OC	-10	19	0	-3	1	2
CCc1ccc(N2CC(C(=O)N3CCN(c4ccccn4)CC3)CC2=O)cc1 (centres undefined)	-1	-10	26*	-24	-1	1
COc1ccc(Cl)cc1NC(=O)C(OC)c1ccccc1 (centres undefined)	-17	15	2	0	0	-1
CCN1CCN(c2ccc(NC(=O)c3ccc(OC)c(S(=O)(=O)N4CCCC4)c3)cc2)CC1	3	-12	-1	13	0	0
CCOC(=O)CSc1nc2c(cnn2-c2ccc(C)cc2)c(=O)[nH]1	-2	9	19*	-22	0	1
COc1cccc(C(=O)OCC(=O)c2c(N)n(C)c(=O)n(C)c2=O)c1	-4	-4	0	1	1	1
O=C(NC(=S)NNC(=O)c1ccccc1O)c1ccc(F)cc1	0	6	-4	-4	30*	16
Cc1ccccc1NS(=O)(=O)c1cc2c3c(c1)CC(=O)N3CCC2	5	6	2	6	17*	2
CCOc1ccccc1NC(=O)C(OC(=O)C1CC1)c1ccccc1 (centres undefined)	-11	18	-5	-4	1	-1
CC(OC(=O)/C(C#N)=C/c1ccc(N(C)C)cc1)C(=O)N(C)c1ccccc1 (centres undefined)	13	-17	-17	4	16*	31
CC(=O)c1sc2nc(-c3ccc(C)cc3)c3c(c2c1N)CCCC3	6	-5	-12	-3	0	-1
Cc1ccc(-c2cc(-c3ccccc3)[nH]c(=S)c2C#N)cc1	0	8	2	-1	0	0
CCOC(=O)C1=C(C)N=C2c3ccccc3C(=O)C2C1c1ccc(Cl)cc1 (centres undefined)	5	-9	-7	6	1	6
COc1ccc(C2=NN(C(=O)CCC(=O)O)C(c3ccccc3)C2)cc1 (centres undefined)	-8	9	-1	0	0	0
CCOC(=O)NC(=O)/C(C#N)=N/Nc1ccc(F)cc1	27*	-6	22	26	1	1
Cc1cc(C)cc(N(CCC(=O)O)S(=O)(=O)c2ccc(Cl)cc2)c1	-15	23	-3	36*	1	-1
CCOc1ccccc1OC(=O)c1ccco1	27*	-6	0	16	0	0
CC1(C)c2cc(O)ccc2OC1N1CCOCC1 (centres undefined)	18	-30	-3	7	0	-1
CCc1c(C)sc(NC(=O)c2ccco2)c1C#N	-9	14	12	1	1	3
O=C(COC(=O)/C=C/c1ccc(Cl)cc1)Nc1ccc2c(c1)OCCO2	-7	22	34*	-14	1	3
